Assay results reported in PubChem BioAssay (NCI).
About 79,000 compounds went through this panel and 15% of them were active in at least one assay; those are over-represented in the sample as a whole. The source made the active and inactive calls. No stated cut-off is given here; in the data, active means growth inhibition above about 70%; inactive means the rest.

Columns and labels:
[1] = NCI Yeast Anticancer Drug Screen. Data for the rad52 strain (AID 147);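 further: 0% = growth of vehicle-treated control cultures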; settings: S. cerevisiae rad52 mutant growth inhibition, stronger effect = higher value
Outline: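 Yeast strain carrying a DNA damage repair alteration was exposed to test compounds. Growth inhibition was measured relative to vehicle-treated controls.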

[2] = NCI Yeast Anticancer Drug Screen. Data for the wt1 strain (AID 149);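 further: 0% = growth of vehicle-treated wt1 cultures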; settings: S. cerevisiae wt1 strain (SPY 50644) growth inhibition, stronger effect = higher value
Outline: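 Each compound is tested on wt1 yeast and the loss of growth versus vehicle gives the inhibition value.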

[3] = NCI Yeast Anticancer Drug Screen. Data for the rad50EPP+ strain (AID 151);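 further: 0% = growth of vehicle-treated control cultures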; settings: S. cerevisiae rad50 mutant strain, stronger effect = higher value
Outline: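 Yeast strain carrying rad50 alteration (rad50EPP+) exposed to compounds; growth inhibition measured relative to vehicle-treated controls.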

[4] = NCI Yeast Anticancer Drug Screen. Data for the mgt1 strain (AID 153); settings: S. cerevisiae mgt1 mutant growth inhibition, stronger effect = higher value
Outline: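 Yeast mgt1 strain (DNA repair/cell-cycle alteration panel) exposed to compounds; growth inhibition measured relative to vehicle-treated controls.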

[5] = NCI Yeast Anticancer Drug Screen. Data for the rad50 strain (AID 155);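 further: 0% = growth of vehicle-only cultures of the same strain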; settings: S. cerevisiae rad50 strain growth inhibition, stronger effect = higher value
Outline: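 Vehicle-treated cultures provide the reference for the growth inhibition reported for compound-exposed, repair-deficient yeast.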

[6] = NCI Yeast Anticancer Drug Screen. Data for the mec2-1 strain (AID 157); settings: S. cerevisiae mec2-1 strain, stronger effect = higher value
Outline: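 mec2-1 yeast strain, carrying an alteration in DNA damage repair or cell cycle control, was exposed to compounds; growth inhibition was measured relative to vehicle-treated controls.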

[7] = NCI Yeast Anticancer Drug Screen. Data for the rad14 strain (AID 159);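 further: 0% = growth of vehicle-treated control cultures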; settings: S. cerevisiae rad14 strain growth inhibition, stronger effect = higher value
Outline: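 Inhibition of growth is reported for a repair-deficient yeast mutant following compound treatment, calculated relative to cultures that received vehicle.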

[8] = NCI Yeast Anticancer Drug Screen. Data for the sgs1 mgt1 strain (AID 161);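 further: 0% = growth of cultures given vehicle only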; settings: S. cerevisiae sgs1 mgt1 strain, stronger effect = higher value
Outline: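 Percent growth inhibition was derived by comparing compound-exposed mutant yeast with vehicle-exposed cultures. The strain carries alterations in DNA damage repair.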

[9] = NCI Yeast Anticancer Drug Screen. Data for the CLN2oe strain (AID 163);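 further: 0% = growth of vehicle-only control cultures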; settings: S. cerevisiae CLN2oe strain, stronger effect = higher value
Outline: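 Yeast cells carrying a defined cell-cycle control alteration were exposed to test compounds. Growth inhibition was scored against vehicle-treated control cultures.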

[10] = NCI Yeast Anticancer Drug Screen. Data for the cln2 rad14 strain (AID 165);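 further: 0% = growth equal to vehicle treated cultures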; settings: S. cerevisiae cln2 rad14 strain, stronger effect = higher value
Outline: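 Yeast carrying cln2 and rad14 alterations (cell cycle control and DNA damage repair) were exposed to compounds. Growth inhibition was measured against vehicle-treated controls.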

[11] = NCI Yeast Anticancer Drug Screen. Data for the bub3 strain (AID 167); settings: S. cerevisiae bub3 mutant strain, stronger effect = higher value
Outline: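 Mutant yeast screening strain plus compound; vehicle-treated cultures serve as the 0% inhibition reference.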

[12] = NCI Yeast Anticancer Drug Screen. Data for the wt2 strain (AID 169); settings: S. cerevisiae wt2 strain growth inhibition, stronger effect = higher value
Outline: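 Yeast cells were exposed to test compounds, and growth inhibition was measured relative to vehicle-treated controls.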

[13] = NCI Yeast Anticancer Drug Screen. Data for the mlh1 strain (AID 171);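 further: 0% = growth of vehicle-treated control cultures of the same strain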; settings: S. cerevisiae mlh1 strain growth inhibition, stronger effect = higher value
Outline: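 Yeast carrying a defined genetic alteration in DNA damage repair or cell cycle control were exposed to test compounds. Growth inhibition was measured relative to vehicle-treated controls.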

[14] = NCI Yeast Anticancer Drug Screen. Data for the sgs1 strain (AID 173);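 further: 0% = growth of vehicle-only control cultures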; settings: S. cerevisiae sgs1 mutant, stronger effect = higher value
Outline: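 Yeast mutant strains carrying defined defects in DNA damage repair or cell cycle control were exposed to test compounds. Growth inhibition was scored against vehicle-treated controls.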

[15] = NCI Yeast Anticancer Drug Screen. Data for the mlh1 rad18 strain (AID 175); settings: S. cerevisiae mlh1 rad18 strain growth inhibition, stronger effect = higher value
Outline: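 Growth inhibition of the yeast strain was measured after compound exposure and expressed relative to vehicle-treated controls. The strain carries defined defects in DNA damage repair.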

[16] = NCI Yeast Anticancer Drug Screen. Data for the rad18 strain (AID 177); settings: S. cerevisiae rad18 mutant growth inhibition, stronger effect = higher value
Outline: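 Yeast carrying a defined DNA damage repair alteration were exposed to compounds. Growth inhibition was expressed relative to vehicle-treated controls.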

[17] = at 5.0 µM (retest, dose inferred, filed as 0.5)
[18] = at 50.0 µM (retest, dose inferred, filed as 5.0)

Measured: growth inhibition

CCNCC(=O)O[C@]1(CC)C(=O)OCc2c1cc1n(c2=O)Cc2cc3ccccc3nc2-1
inactive: [1]; at 1.2 µM 38% | [1]; at 3.7 µM 28% | [1]; at 11.0 µM 20% | [1]; at 33.0 µM 19% | [1]; at 100.0 µM 16% | [2]; at 1.2 µM 19% | [2]; at 3.7 µM 12% | [2]; at 11.0 µM 13% | [2]; at 33.0 µM 2% | [2]; at 100.0 µM 4% | [3]; at 1.2 µM 35% | [3]; at 3.7 µM 25% | [3]; at 11.0 µM 9% | [3]; at 33.0 µM 2% | [3]; at 100.0 µM -11% | [4]; at 1.2 µM 22% | [4]; at 3.7 µM 33% | [4]; at 11.0 µM 26% | [4]; at 33.0 µM 18% | [4]; at 100.0 µM 23% | [5]; at 1.2 µM 22% | [5]; at 3.7 µM 15% | [5]; at 11.0 µM 17% | [5]; at 33.0 µM 10% | [5]; at 100.0 µM -6% | [6]; at 1.2 µM 35% | [6]; at 3.7 µM 19% | [6]; [17] 4% | [6]; at 11.0 µM 19% | [6]; at 33.0 µM 6% | [6]; at 100.0 µM 6% | [7]; at 1.2 µM 11% | [7]; at 3.7 µM 6% | [7]; at 11.0 µM -1% | [7]; at 33.0 µM 6% | [7]; at 100.0 µM 1% | [8]; [17] 31% | [8]; [18] 60% | [8]; at 50.0 µM 57.5% | [9]; at 1.2 µM 33% | [9]; at 3.7 µM 30% | [9]; at 11.0 µM 32% | [9]; at 33.0 µM 22% | [9]; at 100.0 µM 18% | [10]; [17] 15% | [10]; [18] 31% | [10]; at 50.0 µM 25.6% | [11]; at 1.2 µM 28% | [11]; at 3.7 µM 1% | [11]; [17] 7% | [11]; at 11.0 µM 14% | [11]; at 33.0 µM -2% | [11]; [18] 39% | [11]; at 50.0 µM 40.8% | [11]; at 100.0 µM -6% | [12]; at 1.2 µM -29% | [12]; at 3.7 µM -32% | [12]; at 11.0 µM -19% | [12]; at 33.0 µM 25% | [13]; at 1.2 µM 13% | [13]; at 3.7 µM 6% | [13]; at 11.0 µM -2% | [13]; at 33.0 µM -13% | [13]; at 100.0 µM -21% | [14]; at 1.2 µM 9% | [14]; at 3.7 µM 15% | [14]; at 11.0 µM 13% | [14]; at 33.0 µM 5% | [14]; at 100.0 µM -21% | [15]; [17] 16% | [15]; [18] 47% | [15]; at 50.0 µM 47.4% | [16]; at 1.2 µM 25% | [16]; at 3.7 µM 27% | [16]; at 11.0 µM 21% | [16]; at 33.0 µM 22% | [16]; at 100.0 µM 13%
active: [5]; [17] 72% | [5]; [18] 90% | [5]; at 50.0 µM 86% | [6]; [18] 73% | [6]; at 50.0 µM 76% | [12]; at 100.0 µM 76%

O=C(O)CCCc1cc(I)c(N(CCCl)CCCl)c(I)c1
inactive: [1]; at 1.2 µM -18% | [1]; at 3.7 µM -35% | [1]; at 11.0 µM -14% | [2]; at 1.2 µM -59% | [2]; at 3.7 µM -53% | [2]; at 11.0 µM -59% | [2]; at 33.0 µM 68% | [3]; at 1.2 µM -25% | [3]; at 3.7 µM -15% | [3]; at 11.0 µM -27% | [3]; at 33.0 µM -23% | [3]; at 100.0 µM -33% | [4]; at 1.2 µM -20% | [4]; at 3.7 µM -42% | [4]; at 11.0 µM -42% | [5]; at 1.2 µM -60% | [5]; at 3.7 µM -55% | [5]; [17] 41% | [5]; at 11.0 µM -35% | [5]; at 33.0 µM 45% | [5]; at 50.0 µM 37.9% | [6]; at 1.2 µM -77% | [6]; at 3.7 µM -73% | [6]; [17] 11% | [6]; at 11.0 µM -36% | [6]; at 33.0 µM 60% | [6]; at 50.0 µM 69.1% | [7]; at 1.2 µM -59% | [7]; at 3.7 µM -59% | [7]; at 11.0 µM -26% | [7]; at 33.0 µM 37% | [8]; [17] 50% | [8]; at 50.0 µM 46.2% | [9]; at 1.2 µM -13% | [9]; at 3.7 µM -23% | [9]; at 11.0 µM -13% | [10]; [17] 45% | [10]; at 50.0 µM 53.5% | [11]; at 1.2 µM -58% | [11]; at 3.7 µM -37% | [11]; [17] 51% | [11]; at 11.0 µM -60% | [11]; at 50.0 µM 48% | [12]; at 1.2 µM -13% | [12]; at 3.7 µM -14% | [12]; at 11.0 µM -19% | [14]; at 1.2 µM -40% | [14]; at 3.7 µM -46% | [14]; at 11.0 µM -24% | [15]; [17] 25% | [15]; at 50.0 µM 69.3% | [16]; at 1.2 µM -63% | [16]; at 3.7 µM -50% | [16]; at 11.0 µM -13%
active: [1]; at 33.0 µM 75% | [1]; at 100.0 µM 96% | [2]; at 100.0 µM 98% | [4]; at 33.0 µM 80% | [4]; at 100.0 µM 97% | [5]; [18] 98% | [5]; at 100.0 µM 94% | [6]; [18] 99% | [6]; at 100.0 µM 95% | [7]; at 100.0 µM 95% | [8]; [18] 99% | [9]; at 33.0 µM 87% | [9]; at 100.0 µM 97% | [10]; [18] 98% | [11]; at 33.0 µM 73% | [11]; [18] 97% | [11]; at 100.0 µM 94% | [12]; at 33.0 µM 91% | [12]; at 100.0 µM 97% | [14]; at 33.0 µM 88% | [14]; at 100.0 µM 96% | [15]; [18] 98% | [16]; at 33.0 µM 76% | [16]; at 100.0 µM 93%

CC[PH+](CC)CC.CC[PH+](CC)CC.[Au]
inactive: [1]; at 1.2 µM 16% | [1]; at 3.7 µM 21% | [1]; at 11.0 µM 33% | [2]; at 1.2 µM 6% | [2]; at 3.7 µM 30% | [2]; at 11.0 µM 36% | [2]; at 33.0 µM 43% | [3]; at 1.2 µM 27% | [3]; at 3.7 µM 39% | [3]; at 11.0 µM 40% | [3]; at 33.0 µM 60% | [4]; at 1.2 µM 16% | [4]; at 3.7 µM 21% | [4]; at 11.0 µM 28% | [4]; at 33.0 µM 46% | [5]; at 1.2 µM 24% | [5]; at 3.7 µM 39% | [5]; [17] 22% | [5]; at 11.0 µM 50% | [6]; at 1.2 µM 14% | [6]; at 3.7 µM 24%
active: [1]; at 33.0 µM 80% | [1]; at 100.0 µM 99% | [2]; at 100.0 µM 98% | [3]; at 100.0 µM 97% | [4]; at 100.0 µM 98% | [5]; at 33.0 µM 92% | [5]; [18] 95% | [5]; at 50.0 µM 89.2% | [5]; at 100.0 µM 99%
